According to PubChem BioAssay:
Active and inactive are the calls of the source. Unless noted, no rule for the calls is given here.

Assays:
[1] = tested on: Wnt5a (protein binding on small-molecule microarray); experiment: Wnt5a binders on small-molecule microarray, primary screen, biophysical, 635/667 nm fluorescence (AID 1142); conditions: 635 nm fluorescence, higher = more signal;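 also: fluorescence read at 667 nm with signal to noise per printed feature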
[2] = cell viability in Huh7 cells, primary screen, cytotoxicity control for HCV replication inhibitor project, CellTiter-Glo luminescence, basal, 48 h (AID 1143); conditions: Huh7 HCV replicon, higher = more signal, called active from +8 up or from −8 down;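 also: Huh7 hepatoma cells carrying a hepatitis C replication reporter with no stimulus; test concentration not given here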
[3] = P. aeruginosa biofilm formation inhibitors, primary screen, PAO1 strain, BacTiter-Glo luminescence, LB-PBS (AID 1144); conditions: 12 h, higher = more signal
[4] = CREB reporter modulators without forskolin, primary screen, cell-based, PC12, CRE-LacZ reporter, unstimulated (AID 1145); conditions: no forskolin, luminescence, 4.5 h, higher = more signal, called active from +8 up or from −8 down
[5] = CREB reporter modulators under forskolin, primary screen, cell-based, PC12, CRE-LacZ reporter, forskolin-stimulated (AID 1146); conditions: luminescence, 4.5 h, higher = more signal, called active from +8 up or from −8 down;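 also: PC12 cells with 6xCRE LacZ reporter stimulated by forskolin 10 µM; beta-galactosidase reporter signal reflecting CREB driven transcription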
[6] = molecular target: Streptavidin (Streptomyces avidinii) (UniProt P22629); experiment: streptavidin binders on small-molecule microarray, primary screen, artefact control for SMM compound annotation, biophysical, 635/667 nm fluorescence (AID 1147); conditions: streptavidin binding, higher = more signal;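 also: signal reflects streptavidin binding to arrayed compounds as a control protein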
Chain of Streptavidin (Streptomyces avidinii) (P22629 whole entry, looked up): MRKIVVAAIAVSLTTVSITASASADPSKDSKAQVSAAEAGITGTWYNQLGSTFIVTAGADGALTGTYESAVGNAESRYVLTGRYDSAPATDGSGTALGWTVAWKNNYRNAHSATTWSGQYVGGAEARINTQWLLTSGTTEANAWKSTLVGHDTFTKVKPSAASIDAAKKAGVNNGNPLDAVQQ

[7] = small-molecule binders of probe aInhba, primary screen, biochemical, small-molecule microarray, 635/667 nm fluorescence (AID 1148); conditions: higher = more signal;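 also: score merges 667nm spot fluorescence with signal-to-noise for antibody binding to printed compounds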
[8] = molecular target: Torsin-1A (Homo sapiens) (UniProt O14656); experiment: torsin A binders from cell lysate, primary screen, small-molecule microarray, wild-type, 635/667 nm (AID 1149); conditions: COS7 hTOR1A-WT lysate, 635 nm fluorescence, higher = more signal
Chain of Torsin-1A (Homo sapiens) (O14656 whole entry, looked up): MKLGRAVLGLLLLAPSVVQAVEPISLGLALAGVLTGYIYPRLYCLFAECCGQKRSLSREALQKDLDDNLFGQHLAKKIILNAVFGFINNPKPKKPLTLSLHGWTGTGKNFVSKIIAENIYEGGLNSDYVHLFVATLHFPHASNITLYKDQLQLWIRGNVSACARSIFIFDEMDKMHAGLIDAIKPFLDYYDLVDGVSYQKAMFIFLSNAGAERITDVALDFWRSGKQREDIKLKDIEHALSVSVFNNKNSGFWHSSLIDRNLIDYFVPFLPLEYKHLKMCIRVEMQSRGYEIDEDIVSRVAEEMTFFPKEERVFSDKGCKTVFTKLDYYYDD

[9] = molecular target: Torsin-1A (Homo sapiens) (UniProt O14656); experiment: small-molecule binders of mutant TOR1A in lysate, primary screen, cell lysate, small-molecule microarray, COS7 lysate, 635/667 nm fluorescence (AID 1150); conditions: COS7 hTOR1A mutant lysate, 635 nm fluorescence, higher = more signal;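 also: score pools 667 nm emission and signal to noise measuring lysate protein binding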
[10] = tested on: Sonic hedgehog protein (Shh); experiment: small-molecule binders of Shh protein, primary screen, biochemical, small-molecule microarray, 635/667 nm fluorescence (AID 1151); conditions: small-molecule microarray binding, 635 nm fluorescence; higher = more signal;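 also: Shh protein binding to compounds spotted on small-molecule microarray slides; score combines spot fluorescence intensity with signal-to-noise across triplicate slides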
[11] = E. coli DRC41 culture turbidity changes, primary screen, E. coli filamentation inducer project, strain DRC41, OD650, 48 h (AID 1152);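 also: E. coli MC1000 strain DRC41 lacking acrAB efflux pump and sulA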; conditions: E. coli DRC41 (acrAB sulA), higher = more signal, called active from +8 up or from −8 down
[12] = small-molecule binders of probe aLefty1, primary screen, biochemical, small-molecule microarray, 635/667 nm fluorescence (AID 1153); conditions: higher = more signal;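 also: score merges spot fluorescence with signal-to-noise ratio from the scanned slide images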
[13] = PSAC antagonists in infected red cells, primary screen, cell-based, P. falciparum Indochina, OD700, 1 h (AID 1154); conditions: P. falciparum Indochina infected RBC osmotic lysis, higher = more signal, called active from +8 up or from −8 down
[14] = PSAC antagonists in infected red cells, primary screen, cell-based, P. falciparum Indochina, OD700, 2 h (AID 1155);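 also: lysis reports solute entry through the parasite surface anion channel PSAC; channel blockers reduce lysis of infected cells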; conditions: P. falciparum Indochina infected erythrocytes, osmotic lysis OD700; higher = more signal, called active from +8 up or from −8 down
[15] = osmotic lysis modulators in infected erythrocytes, primary screen, PSAC antagonist project, cell-based, P. falciparum Indochina, OD700, 3 h (AID 1156); conditions: higher = more signal, called active from +8 up or from −8 down
[16] = PSAC antagonists in infected red cells, primary screen, cell-based, P. falciparum Indochina, OD700, 18 h (AID 1157); conditions: P. falciparum Indochina infected erythrocytes, osmotic lysis OD700, 18 h; higher = more signal, called active from +8 up or from −8 down
[17] = modulators of S6 phosphorylation in cells, primary screen, cell-based, A549, cytoblot, luminescence, serum-stimulated (AID 1158); conditions: A549 phospho-S6 cytoblot, 5 h, higher = more signal;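 also: serum-stimulated A549 lung adenocarcinoma cells; signal is phosphorylated S6 detected by cytoblot immunostaining with HRP secondary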
[18] = molecular target: NADPH oxidase 2 (Homo sapiens) (UniProt P04839); experiment: NOX2-dependent H2O2 signal modulators, primary screen, NOX inhibitor project, cell-based, HEK293-NOX2, PMA-stimulated, Amplex Red fluorescence (AID 1159); conditions: 45 min, higher = more signal, called active from +8 up or from −8 down; also: test concentration not given here
Chain of NADPH oxidase 2 (Homo sapiens) (P04839 whole entry, looked up): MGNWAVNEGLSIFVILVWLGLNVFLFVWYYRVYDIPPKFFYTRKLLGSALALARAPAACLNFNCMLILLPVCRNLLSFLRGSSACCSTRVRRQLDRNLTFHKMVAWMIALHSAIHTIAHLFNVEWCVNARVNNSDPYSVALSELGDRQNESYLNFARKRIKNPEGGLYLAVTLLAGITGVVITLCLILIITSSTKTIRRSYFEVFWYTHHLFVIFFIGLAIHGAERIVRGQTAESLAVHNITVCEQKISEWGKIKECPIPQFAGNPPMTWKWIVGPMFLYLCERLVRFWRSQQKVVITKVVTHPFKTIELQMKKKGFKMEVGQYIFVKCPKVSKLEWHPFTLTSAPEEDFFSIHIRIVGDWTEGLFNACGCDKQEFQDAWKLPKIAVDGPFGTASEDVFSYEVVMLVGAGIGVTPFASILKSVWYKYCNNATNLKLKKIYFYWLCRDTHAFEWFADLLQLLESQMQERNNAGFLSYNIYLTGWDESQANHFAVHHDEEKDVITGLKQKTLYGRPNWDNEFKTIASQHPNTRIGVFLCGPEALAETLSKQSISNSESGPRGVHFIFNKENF

[19] = molecular target: NADPH oxidase 4 (Homo sapiens) (UniProt Q9NPH5); experiment: NOX4-dependent H2O2 signal modulators, primary screen, NOX inhibitor project, cell-based, HEK293-NOX4, tetracycline-induced, Amplex Red fluorescence (AID 1160); conditions: 45 min, higher = more signal, called active from +8 up or from −8 down
Chain of NADPH oxidase 4 (Homo sapiens) (Q9NPH5 whole entry, looked up): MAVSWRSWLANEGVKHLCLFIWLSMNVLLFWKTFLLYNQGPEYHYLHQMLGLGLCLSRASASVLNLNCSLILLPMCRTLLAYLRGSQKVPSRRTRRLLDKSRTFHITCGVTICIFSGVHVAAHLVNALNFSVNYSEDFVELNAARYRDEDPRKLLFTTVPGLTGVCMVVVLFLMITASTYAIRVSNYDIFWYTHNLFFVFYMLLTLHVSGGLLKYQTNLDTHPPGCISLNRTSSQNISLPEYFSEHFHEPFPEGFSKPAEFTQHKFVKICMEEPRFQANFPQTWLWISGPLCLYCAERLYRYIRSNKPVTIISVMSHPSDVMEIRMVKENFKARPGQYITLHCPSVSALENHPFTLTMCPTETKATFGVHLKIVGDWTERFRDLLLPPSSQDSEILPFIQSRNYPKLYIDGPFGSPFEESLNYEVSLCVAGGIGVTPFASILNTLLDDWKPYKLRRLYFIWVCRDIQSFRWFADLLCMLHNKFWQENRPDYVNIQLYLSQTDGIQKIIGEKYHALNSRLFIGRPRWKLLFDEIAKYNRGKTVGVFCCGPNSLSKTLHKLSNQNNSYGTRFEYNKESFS

[20] = molecular target: NADPH oxidase 5 (Homo sapiens) (UniProt Q96PH1); experiment: NOX5-dependent H2O2 signal modulators, primary screen, NOX inhibitor project, cell-based, HEK293-NOX5, Amplex Red fluorescence (AID 1161); conditions: HEK293-NOX5, ionomycin, 45 min, higher = more signal
Chain of NADPH oxidase 5 (Homo sapiens) (Q96PH1 whole entry, looked up): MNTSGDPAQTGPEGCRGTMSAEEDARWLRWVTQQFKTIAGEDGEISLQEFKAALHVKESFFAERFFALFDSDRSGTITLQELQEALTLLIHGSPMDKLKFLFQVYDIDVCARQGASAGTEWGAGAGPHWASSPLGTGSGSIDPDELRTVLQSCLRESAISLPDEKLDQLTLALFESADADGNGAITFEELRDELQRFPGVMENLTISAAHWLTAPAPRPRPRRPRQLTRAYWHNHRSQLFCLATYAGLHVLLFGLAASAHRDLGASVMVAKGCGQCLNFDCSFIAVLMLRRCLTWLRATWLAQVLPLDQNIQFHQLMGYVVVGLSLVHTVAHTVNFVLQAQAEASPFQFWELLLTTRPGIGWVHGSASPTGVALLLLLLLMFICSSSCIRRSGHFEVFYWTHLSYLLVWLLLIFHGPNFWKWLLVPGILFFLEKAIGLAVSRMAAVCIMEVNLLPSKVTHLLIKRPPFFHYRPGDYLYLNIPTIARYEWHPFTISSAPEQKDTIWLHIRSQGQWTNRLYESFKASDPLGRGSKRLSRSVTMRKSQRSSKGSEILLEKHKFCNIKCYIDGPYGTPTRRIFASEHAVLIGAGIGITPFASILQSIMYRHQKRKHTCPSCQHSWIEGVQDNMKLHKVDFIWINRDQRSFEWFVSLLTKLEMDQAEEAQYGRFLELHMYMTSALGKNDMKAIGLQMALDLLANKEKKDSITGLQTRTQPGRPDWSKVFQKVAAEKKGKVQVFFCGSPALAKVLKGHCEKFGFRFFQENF

| SMILES | composite z-score [1] | z-score [2] | z-score [3] | z-score [4] | z-score [5] | composite z-score [6] | composite z-score [7] | composite z-score [8] | composite z-score [9] | composite z-score [10] | z-score [11] | composite z-score [12] | z-score [13] | z-score [14] | z-score [15] | z-score [16] | z-score [17] | z-score [18] | z-score [19] | z-score [20] |
| --- | --- | --- | --- | --- | --- | --- | --- | --- | --- | --- | --- | --- | --- | --- | --- | --- | --- | --- | --- | --- |
| COC(=O)c1c(CC[C@@H](CO)NC(=O)N[C@@H](C)Cn2cc(C3(O)CCCC3)nn2)oc(C(C)=O)c1C(=O)OC | -0.22 | -2.75 (inactive) | -0.0355 (inactive) | 0.861 (inactive) | -0.144 (inactive) | 0.0648 | 0.117 | 0.862 | 0.277 | 2.16 | -0.274 (inactive) | 0.0561 | 1.88 (inactive) | -0.8 (inactive) | 0.816 (inactive) | -1.45 (inactive) | 2.2 | -2.54 (inactive) | -1.84 (inactive) | -2.35 |
| O=C1C[C@@](C(=O)NCc2ccccc2)(c2ccc([N+](=O)[O-])cc2)[C@@H](c2ccc(CO)cc2I)N1C1CCCCC1 | 0.286 | -4.73 (inactive) | 0.781 (inactive) | 0.234 (inactive) | 0.583 (inactive) | 0.0068 | 0.572 | 0.89 | 0.217 | 1.13 | 0.936 (inactive) | 0.503 | 11.6 (active) | 1.94 (inactive) | 3.44 (inactive) | 1.09 (inactive) | -0.153 | 1.23 (inactive) | -1.03 (inactive) | 2.16 |
| CN(C)C(=O)[C@@]1(CCS(=O)(=O)c2ccccc2)N=C(c2ccc(OCCCO)cc2)O[C@H]1c1ccccc1CN=[N+]=[N-] | 0.909 | -3.95 (inactive) | -0.873 (inactive) | -0.151 (inactive) | -0.607 (inactive) | 1.13 | 0.148 | 1.07 | 0.351 | 0.159 | 1.1 (inactive) | 0.375 | 24 (active) | 4.2 (inactive) | 0.344 (inactive) | -0.48 (inactive) | 1.12 | -1.49 (inactive) | 0.083 (inactive) | -0.558 |
| CN(C)CCCCNC(=O)[C@H]1C[C@H]2C(=O)N[C@@H](CCCC[N+](C)(C)C)C(=O)N2[C@H]1c1cccc(OCCO)c1 | 0.446 | -0.255 (inactive) | -1.16 (inactive) | -0.659 (inactive) | -0.197 (inactive) | 0.773 | 0.0228 | 1.04 | 1.01 | 2.01 | 0.125 (inactive) | 0.145 | 3.16 (inactive) | 0.77 (inactive) | 0.675 (inactive) | 0.178 (inactive) | -0.294 | 2.19 (inactive) | 1.58 (inactive) | 1.26 |
| [N-]=[N+]=NCc1ccccc1C[C@@]1(C(=O)NCCN2CCOCC2)N=C(c2ccc(OCCCO)cc2)O[C@@H]1c1ccccc1CN=[N+]=[N-] | 0.784 | -2.99 (inactive) | 0.497 (inactive) | -0.641 (inactive) | -0.781 (inactive) | 0.697 | 0.196 | -0.0348 | 0.472 | 0.619 | 0.648 (inactive) | 0.565 | 26.4 (active) | 13.7 (active) | 1.2 (inactive) | 2.26 (inactive) | -0.213 | 0.528 (inactive) | 0.116 (inactive) | 2.24 |
| CN(C)C(=O)[C@@]1(Cc2ccccc2N=[N+]=[N-])N=C(c2ccc(OCCCO)cc2)O[C@H]1c1ccccc1N=[N+]=[N-] | 0.451 | -3.76 (inactive) | 1.19 (inactive) | 1.19 (inactive) | -1.97 (inactive) | 0.54 | 0.0028 | 0.761 | 0.776 | -0.536 | 0.0086 (inactive) | -0.213 | 31.3 (active) | 29.7 (active) | 2.54 (inactive) | 3.39 (inactive) | 0.246 | -1.34 (inactive) | -0.493 (inactive) | -2 |
| COc1ccc(C#Cc2ccc3c(c2)[C@]2(C(=O)N3)[C@H](c3ccc(OCCO)cc3)N3[C@H](c4ccccc4)[C@H](c4ccccc4)OC(=O)[C@H]3[C@@H]2C(=O)N2CCN(c3ncccn3)CC2)cc1 | 0.0992 | -3.47 (inactive) | -0.385 (inactive) | 0.0653 (inactive) | -0.239 (inactive) | 0.819 | -0.0521 | 0.433 | 0.374 | 0.666 | 2.34 (inactive) | 0.0436 | 3.2 (inactive) | 0.964 (inactive) | -1.48 (inactive) | -0.856 (inactive) | 0.379 | 1.15 (inactive) | 0.706 (inactive) | 1.34 |
| Cc1cc(C)c(C(O)C2C=CC3C(=O)N(c4ccccc4)C(=O)C3N2Nc2ccc([N+](=O)[O-])cc2)c(C)c1 (stereo not given) | 0.243 | -1.1 (inactive) | -2.08 (inactive) | -0.0696 (inactive) | 0.691 (inactive) | 1.72 | 0.548 | 0.567 | 1.2 | 0.697 | -0.613 (inactive) | 0.703 | 6.15 (inactive) | 1.76 (inactive) | 0.252 (inactive) | 1.13 (inactive) | -0.62 | -0.305 (inactive) | -0.661 (inactive) | -1.63 |
| COc1ccc([Si](C)(C)[C@@H]2[C@@H](CCO)O[C@]3(C(=O)N(Cc4ccccc4)c4ccc(N5C(=O)COc6ccccc65)cc43)[C@H]2C)cc1 | 0.0063 | -6.38 (inactive) | -0.617 (inactive) | -0.636 (inactive) | 0.0638 (inactive) | 0.104 | -0.0832 | -0.0843 | -0.309 | 0.693 | 2.1 (inactive) | -0.435 | 3.28 (inactive) | 2.11 (inactive) | 0.364 (inactive) | 1.78 (inactive) | 0.631 | 0.883 (inactive) | 1.33 (inactive) | 1.42 |
| COCCCNC(=O)[C@]1(CCS(=O)(=O)c2ccccc2)N=C(c2ccc(OCCCO)cc2)O[C@@H]1c1ccccc1 | 0.118 | -1.63 (inactive) | -0.812 (inactive) | 0.638 (inactive) | -1.33 (inactive) | 1.43 | 0.371 | 0.972 | 1.33 | 0.306 | 0.664 (inactive) | 1.12 | 26 (active) | 9.64 (active) | 2.14 (inactive) | 1.82 (inactive) | -0.108 | -0.0777 (inactive) | 1.72 (inactive) | 0.88 |
